Laboratory results taken from the supplement of paper PMC11417369.
± gives the standard deviation of the averaged measurements. In all, about 25,000 sequences were measured (“ln(normalized median fluorescence intensity)”: median about 8.6, highest 2% from about 10 on). This is one part of a sample in which the highest values are shown more often than they occur.

tested on: PfAP2-EXP AP2 domain (GST-tagged); assay: gcPBM binding intensity (ln(normalized median fluorescence intensity)); higher = stronger DNA binding
Procedure, shortened: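 Alexa488 anti-GST antibody, scanned at 488 nm, detected GST-tagged P. falciparum DNA-binding domains that had been expressed in E. coli and incubated for 1 h on an Agilent 4 × 180k array. The array carried primer-extended double-stranded 36-bp intergenic genomic probes and negative controls. Binding intensity is the highest Masliner-normalised natural-log median intensity across replicate spots of either orientation of each probe.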

Sequence | gcPBM binding intensity (ln)
AACCATTGGGAAAGGGTGCACATATATATATATATA | 10.8 ± 0.35
TAAATATGAGGGAACACACACATGATATATAAATTC [CACACA_site2400] | 8.81 ± 0.43
TTTTTTTTTTTTTTTTTTTATGTATACATATTTATA [TGCATGCA_negctrl_site234] | 8.28 ± 0.43
AATATGTTATAAATATGTTATAAATAATAAATAAAT [GTGCAC_negctrl_site135] | 8.45 ± 0.47
ATATATATATTTACATGTACACATCTATATATAAAC [XGTACX_site5581] | 9.445 ± 0.049
AAAAAAAAAAAGAAGGGTACATATTATATATAATAT [XGTACX_site6204] | 8.59 ± 0.48
TAAGGATGAATCCTTTGTACATATATATATATATAT [XGTACX_site1242] | 10.2 ± 0.28
AAACAAAAAAAATAAGCACACATATATATATATATA [CACACA_site8173] | 10.1 ± 0.26
TATATAGTTTATATTTGTACATATAGACATTTATAA [XGTACX_site6414] | 8.23 ± 0.3
ATATATATATATATATGTACTAAGAATTCTTTAAAA [XGTACX_site8476] | 10.3 ± 0.16
AATAATATCATTTAGACACACACTCTTACAATATGT [CACACA_site8832] | 8.61 ± 0.45
TAGTTGTGAGTTACATGTACATGTATTTATTTTTTA [XGTACX_site7088] | 8.88 ± 0.47
ATATATATAATATATTGTACATATAATATATATATA [XGTACX_site4792] | 9.24 ± 0.042
GTGTAAAAATTAAAGTGTACACATATATATATATAT [XGTACX_site2251] | 10.2 ± 0.31
CTTTAAGTTATATGAAGTACAATTTAAAAAAATGAA [XGTACX_site358] | 8.41 ± 0.38
AAAAAAAAAAAAAAGACACACATATATATATATATA [CACACA_site633] | 10 ± 0.31
TCGTCACTTTAATATTGTACATATATATATATATAT [XGTACX_site8046] | 10.3 ± 0.13
TATATATATATATAATGTACATATATATAATATACA [XGTACX_site1552] | 10.1 ± 0.27
ACAAAAGGGGAATACACACACATATATATATATATA [CACACA_site2215] | 10.2 ± 0.52
CATTATAAGAAACACACACACATATATATATATATA [CACACA_site1051] | 10.2 ± 0.47
AAATGTTATATATAATGTACTTGTAAGAACGTTCCT [XGTACX_site2840] | 8.67 ± 0.45
GGATTCAAAAAAAAAAATAAAAGTAAATAATAAATA [TGCATGCA_negctrl_site348] | 8.27 ± 0.42
GGGTTAATATTTACTACACACACTTAAAATATGTAT [CACACA_site47] | 8.59 ± 0.47

Sequence | gcPBM binding intensity (ln)
CATTATTATTTTATAACACACACATATATATTATAT [CACACA_site8405] | 8.48 ± 0.34
TTTTAAAGCATATCATATAAAGAACATGACATAGGA [CACACA_negctrl_site630] | 8.61 ± 0.33
AAACAAATATATATATGTACTTATAAAAAAAAAAAT [XGTACX_site2211] | 8.54 ± 0.45
TATATATATATATAATGTACATAATAATAATACATC [XGTACX_site5587] | 9.84 ± 0.26
TATTATAATTAATATACACACGCTTATATATATATA [CACACA_site75] | 9.93 ± 0.3
AAATGTACAGGACGCACACACATATTTATATTTATA [CACACA_site7689] | 8.55 ± 0.33
CATTAAAAAGAAAGTTCACACACATATATATGACGG [CACACA_site8836] | 8.84 ± 0.57
ATGCACATTTATAAAAGTACATGTATGTAATATGTT [XGTACX_site830] | 8.77 ± 0.33
TATTTAATTACATGAACACACATTAGATATTTTTAA [CACACA_site7405] | 8.14 ± 0.44
ATATGATAAATTATATGTACTTAAAATATATTATAA [XGTACX_site5904] | 8.26 ± 0.18
AGATTTAAATATCATACACACTTTATCTATAATACA [CACACA_site6581] | 8.32 ± 0.4
ATTATATATAAATATACACACATATATAAAATACAT [CACACA_site5298] | 8.39 ± 0.28
CACAAGAAAATTCACACACACACATATATATATATA [CACACA_site3880] | 10.1 ± 0.27
ATATATATATATGTCTGTACATAAAAAATAATAAAT [XGTACX_site3122] | 10 ± 0.36
TAATGATAAATACATACACACAAAAAATGATATATA [CACACA_site7258] | 8.6 ± 0.32
TATATATGTTTTTATGTACACACTTTTAACCTAAGA [CACACA_site1149] | 8.71 ± 0.36
TAATAAATAGGACACACACACATATATATATATTAT [CACACA_site4891] | 8.87 ± 0.52
TTGTGTTATCACACGAAGGGGATAAGACATAAATGT [TGCATGCA_negctrl_site368] | 8.49 ± 0.49
ATTATAAGAAGGGGGGGTACATAAATATAAATGTAT [XGTACX_site5624] | 10.4 ± 0.2
TTATATACATAAAAATGTACTTTTTATAAAATATAT [XGTACX_site8281] | 8.21 ± 0.18
AAATGGAGTTAATATTGTACATATATATATATATAT [XGTACX_site5452] | 10.3 ± 0.18
AAATTAAATGTAAGCACACATAAATTATACTCATAT [CACACA_site5782] | 8.36 ± 0.33
